What all share (assay): DAPPL (digital affinity profiling via proximity ligation, sequencing); 10 mM Tris-HCl pH 7.5, 50 mM NaCl, 1 mM DTT, 4% glycerol, room temperature, 30 min; GST-TFs on glutathione beads, 16-mer random dsDNA library, 0.1% formaldehyde crosslink after washing; high values mean tight binding
One assay has as its target T1, FLI1 (Homo sapiens, UniProt Q01543 1-452).
T1 sequence: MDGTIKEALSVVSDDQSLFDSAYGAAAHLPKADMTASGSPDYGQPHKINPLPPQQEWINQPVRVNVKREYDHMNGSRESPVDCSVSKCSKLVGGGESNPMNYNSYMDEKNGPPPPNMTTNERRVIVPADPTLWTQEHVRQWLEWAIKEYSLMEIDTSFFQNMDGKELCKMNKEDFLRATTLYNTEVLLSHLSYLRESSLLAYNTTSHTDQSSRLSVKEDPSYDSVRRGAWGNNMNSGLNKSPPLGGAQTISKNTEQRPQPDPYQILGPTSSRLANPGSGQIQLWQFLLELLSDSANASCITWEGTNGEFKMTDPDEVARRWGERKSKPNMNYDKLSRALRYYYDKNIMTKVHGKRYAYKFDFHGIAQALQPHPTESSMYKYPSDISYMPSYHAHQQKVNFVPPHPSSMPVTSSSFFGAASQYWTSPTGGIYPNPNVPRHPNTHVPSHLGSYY
As to conditions: protein: recombinant; tags: N-terminal GST; dsDNA, one strand shown. Summed up:
(§1)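 Sequencing on an Illumina NextSeq500 followed washing, crosslinking with 0.1% formaldehyde, proximity ligation (BsaI/T4 ligase, 1 h, 37 °C) and PCR amplification of pools that had been incubated for 30 min at room temperature with 200 nmole of a random double-stranded 16-mer DNA library in Tris/NaCl/DTT/glycerol buffer. Each pool held DNA-barcoded human transcription factors, expressed in yeast as GST fusions and captured on glutathione beads, plus a tag-only sample. Binding signal is a hexamer's read frequency for a factor divided by its frequency in the tag-only sample.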

Another assay has as its target T2, ELK1 (Homo sapiens, UniProt P19419 1-428).
T2 sequence: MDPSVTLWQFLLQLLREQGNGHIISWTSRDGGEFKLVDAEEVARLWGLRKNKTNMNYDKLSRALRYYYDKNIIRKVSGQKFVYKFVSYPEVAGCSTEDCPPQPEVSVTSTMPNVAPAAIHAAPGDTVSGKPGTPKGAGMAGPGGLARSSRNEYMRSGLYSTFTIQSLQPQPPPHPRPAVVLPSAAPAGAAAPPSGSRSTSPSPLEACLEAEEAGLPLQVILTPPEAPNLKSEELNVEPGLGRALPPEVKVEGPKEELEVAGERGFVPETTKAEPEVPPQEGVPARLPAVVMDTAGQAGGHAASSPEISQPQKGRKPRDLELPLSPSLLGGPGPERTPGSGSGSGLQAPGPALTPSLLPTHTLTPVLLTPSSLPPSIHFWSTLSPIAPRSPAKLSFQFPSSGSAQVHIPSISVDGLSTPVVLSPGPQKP
As to conditions: protein: recombinant; tags: N-terminal GST; dsDNA, one strand shown. Summed up: as §1

Another assay deals with T3, GABPA (Homo sapiens, UniProt Q06546 1-454).
T3 sequence: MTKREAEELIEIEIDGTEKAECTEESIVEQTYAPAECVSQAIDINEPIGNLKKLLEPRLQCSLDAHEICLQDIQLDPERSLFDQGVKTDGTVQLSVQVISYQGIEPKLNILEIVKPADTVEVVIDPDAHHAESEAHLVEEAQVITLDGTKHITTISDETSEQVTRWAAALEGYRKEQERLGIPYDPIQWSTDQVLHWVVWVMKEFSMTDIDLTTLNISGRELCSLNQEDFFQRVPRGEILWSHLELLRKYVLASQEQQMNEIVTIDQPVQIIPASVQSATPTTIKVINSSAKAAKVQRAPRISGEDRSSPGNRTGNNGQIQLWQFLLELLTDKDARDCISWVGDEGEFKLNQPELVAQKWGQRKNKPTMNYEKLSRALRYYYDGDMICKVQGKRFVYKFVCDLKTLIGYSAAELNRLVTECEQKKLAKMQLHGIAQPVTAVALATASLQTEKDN
As to conditions: protein: recombinant; tags: N-terminal GST; dsDNA, one strand shown. The procedure, abridged: as §1

The target in a further assay is T4, ERG (Homo sapiens, UniProt P11308 1-479).
T4 sequence: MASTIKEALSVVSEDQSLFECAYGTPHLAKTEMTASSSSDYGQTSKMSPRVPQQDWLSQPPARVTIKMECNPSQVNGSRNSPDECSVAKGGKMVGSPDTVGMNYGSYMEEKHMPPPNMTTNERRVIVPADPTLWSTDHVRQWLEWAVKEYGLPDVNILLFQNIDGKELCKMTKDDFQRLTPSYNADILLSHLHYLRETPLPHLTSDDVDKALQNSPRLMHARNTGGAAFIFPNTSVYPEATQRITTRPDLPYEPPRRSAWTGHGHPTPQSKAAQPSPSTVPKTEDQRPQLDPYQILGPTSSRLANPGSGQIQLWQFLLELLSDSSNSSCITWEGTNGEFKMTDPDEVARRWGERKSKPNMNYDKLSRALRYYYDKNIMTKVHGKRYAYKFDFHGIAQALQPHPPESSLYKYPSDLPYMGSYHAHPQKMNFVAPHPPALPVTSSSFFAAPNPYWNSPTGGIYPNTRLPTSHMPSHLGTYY
As to conditions: protein: recombinant; tags: N-terminal GST; dsDNA, one strand shown. Summed up:
as §1

In a further assay the target is ELF1 (Homo sapiens, UniProt P32519 1-619). As to conditions: protein: recombinant; tags: N-terminal GST; dsDNA, one strand shown. The procedure, abridged:
as §1

The target in the next assay is T5, EHF (Homo sapiens, UniProt Q9NZC4 1-300).
T5 sequence: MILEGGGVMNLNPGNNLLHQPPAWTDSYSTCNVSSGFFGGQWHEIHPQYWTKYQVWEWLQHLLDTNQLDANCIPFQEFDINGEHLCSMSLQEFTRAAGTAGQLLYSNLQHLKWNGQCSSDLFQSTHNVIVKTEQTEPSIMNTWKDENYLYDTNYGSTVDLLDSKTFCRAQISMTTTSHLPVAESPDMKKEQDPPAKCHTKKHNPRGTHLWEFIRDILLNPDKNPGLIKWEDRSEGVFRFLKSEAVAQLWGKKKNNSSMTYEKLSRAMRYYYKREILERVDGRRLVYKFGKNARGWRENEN
As to conditions: protein: recombinant; tags: N-terminal GST; dsDNA, one strand shown. The procedure, abridged: as §1

A further assay concerns the target SPI1 (Homo sapiens, UniProt P17947 1-270). As to conditions: protein: recombinant; tags: N-terminal GST; dsDNA, one strand shown. The procedure, abridged: as §1
A further assay deals with SPIB (Homo sapiens, UniProt Q01892 1-262). As to conditions: protein: recombinant; tags: N-terminal GST; dsDNA, one strand shown. Summed up: as §1
Another assay deals with T6, ELK3 (Homo sapiens, UniProt P41970 1-407).
T6 sequence: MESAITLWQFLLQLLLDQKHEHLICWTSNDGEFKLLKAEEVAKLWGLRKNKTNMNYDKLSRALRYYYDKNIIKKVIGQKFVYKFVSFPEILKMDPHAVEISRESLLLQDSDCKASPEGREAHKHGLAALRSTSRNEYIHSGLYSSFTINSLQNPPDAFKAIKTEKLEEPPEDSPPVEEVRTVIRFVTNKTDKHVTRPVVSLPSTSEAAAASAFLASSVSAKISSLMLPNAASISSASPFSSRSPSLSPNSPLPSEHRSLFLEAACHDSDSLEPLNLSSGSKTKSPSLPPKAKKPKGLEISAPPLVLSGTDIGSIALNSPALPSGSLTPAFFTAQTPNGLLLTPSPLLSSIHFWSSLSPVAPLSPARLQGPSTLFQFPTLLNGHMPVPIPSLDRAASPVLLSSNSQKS
As to conditions: protein: recombinant; tags: N-terminal GST; dsDNA, one strand shown. The procedure, abridged: as §1

Another assay concerns the target T7, FEV (Homo sapiens, UniProt Q99581 1-238).
T7 sequence: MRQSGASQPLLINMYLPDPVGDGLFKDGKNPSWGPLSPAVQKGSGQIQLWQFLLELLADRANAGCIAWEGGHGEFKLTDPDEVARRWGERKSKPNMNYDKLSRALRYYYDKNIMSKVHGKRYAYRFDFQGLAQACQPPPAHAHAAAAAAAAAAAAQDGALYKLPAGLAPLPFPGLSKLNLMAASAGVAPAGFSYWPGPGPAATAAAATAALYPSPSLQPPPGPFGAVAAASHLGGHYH
As to conditions: protein: recombinant; tags: N-terminal GST; dsDNA, one strand shown. The procedure, abridged:
as §1

A further assay addresses ETV5 (Homo sapiens, UniProt P41161 1-510). As to conditions: protein: recombinant; tags: N-terminal GST; dsDNA, one strand shown. Summed up: as §1
The next assay concerns the target HSF1 (Homo sapiens, UniProt Q00613 1-529). As to conditions: protein: recombinant; tags: N-terminal GST; chain copies: 3; dsDNA, one strand shown. The procedure, abridged: as §1
The target in another assay is T8, SPIC (Homo sapiens, UniProt Q8N5J4 1-248).
T8 sequence: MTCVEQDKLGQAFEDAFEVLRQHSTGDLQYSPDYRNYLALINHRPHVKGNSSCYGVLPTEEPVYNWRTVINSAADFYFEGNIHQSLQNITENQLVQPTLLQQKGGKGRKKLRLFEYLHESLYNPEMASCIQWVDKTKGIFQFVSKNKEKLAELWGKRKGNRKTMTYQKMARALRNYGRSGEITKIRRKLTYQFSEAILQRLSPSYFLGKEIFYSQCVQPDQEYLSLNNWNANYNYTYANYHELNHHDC
As to conditions: protein: recombinant; tags: N-terminal GST; dsDNA, one strand shown. Summed up: as §1

The target in another assay is ELF4 (Homo sapiens, UniProt Q99607 1-663). As to conditions: protein: recombinant; tags: N-terminal GST; dsDNA, one strand shown. Summed up: as §1
The target of the next assay is T9, ELK4 (Homo sapiens, UniProt P28324-2 1-405).
T9 sequence: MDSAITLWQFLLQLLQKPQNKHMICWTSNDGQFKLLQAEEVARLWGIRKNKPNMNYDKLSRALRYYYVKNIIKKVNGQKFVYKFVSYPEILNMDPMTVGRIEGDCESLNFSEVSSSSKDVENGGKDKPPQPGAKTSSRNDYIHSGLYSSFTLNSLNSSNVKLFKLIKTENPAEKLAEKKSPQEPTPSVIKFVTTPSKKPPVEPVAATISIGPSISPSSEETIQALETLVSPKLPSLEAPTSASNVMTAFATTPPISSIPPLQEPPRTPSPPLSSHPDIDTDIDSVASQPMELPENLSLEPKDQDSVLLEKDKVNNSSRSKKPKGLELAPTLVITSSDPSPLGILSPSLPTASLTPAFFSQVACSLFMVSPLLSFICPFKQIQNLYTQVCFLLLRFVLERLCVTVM
As to conditions: protein: recombinant; tags: N-terminal GST; dsDNA, one strand shown. Summed up: as §1

Another assay concerns the target T10, ETV2 (Homo sapiens, UniProt O00321 1-342).
T10 sequence: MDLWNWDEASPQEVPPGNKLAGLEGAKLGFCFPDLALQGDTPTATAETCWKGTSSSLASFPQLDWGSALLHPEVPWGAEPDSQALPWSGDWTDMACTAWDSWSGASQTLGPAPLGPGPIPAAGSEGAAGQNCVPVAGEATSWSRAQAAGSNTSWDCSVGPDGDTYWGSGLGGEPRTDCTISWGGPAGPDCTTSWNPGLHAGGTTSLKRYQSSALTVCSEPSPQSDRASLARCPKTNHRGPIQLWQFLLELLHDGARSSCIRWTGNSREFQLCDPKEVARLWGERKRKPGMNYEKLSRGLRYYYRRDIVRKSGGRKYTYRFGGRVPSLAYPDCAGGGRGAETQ
As to conditions: protein: recombinant; tags: N-terminal GST; dsDNA, one strand shown. Summed up:
as §1

The next assay concerns the target T11, ELF3 (Homo sapiens, UniProt P78545 1-371).
T11 sequence: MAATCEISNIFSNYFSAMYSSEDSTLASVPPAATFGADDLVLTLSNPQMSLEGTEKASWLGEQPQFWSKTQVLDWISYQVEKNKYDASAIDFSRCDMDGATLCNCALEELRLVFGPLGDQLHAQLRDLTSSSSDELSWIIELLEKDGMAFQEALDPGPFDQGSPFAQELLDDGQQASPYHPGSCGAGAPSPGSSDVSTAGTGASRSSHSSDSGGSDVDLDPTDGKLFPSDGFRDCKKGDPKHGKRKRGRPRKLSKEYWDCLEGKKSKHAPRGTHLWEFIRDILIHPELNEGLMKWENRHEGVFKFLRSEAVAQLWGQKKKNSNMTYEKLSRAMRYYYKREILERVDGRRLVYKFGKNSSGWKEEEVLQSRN
As to conditions: protein: recombinant; tags: N-terminal GST; dsDNA, one strand shown. Summed up:
as §1

For the next assay, the target named is ETV1 (Homo sapiens, UniProt P50549 1-477). As to conditions: protein: recombinant; tags: N-terminal GST; dsDNA, one strand shown. Summed up:
as §1

HSF1, sequence (Q00613 whole entry): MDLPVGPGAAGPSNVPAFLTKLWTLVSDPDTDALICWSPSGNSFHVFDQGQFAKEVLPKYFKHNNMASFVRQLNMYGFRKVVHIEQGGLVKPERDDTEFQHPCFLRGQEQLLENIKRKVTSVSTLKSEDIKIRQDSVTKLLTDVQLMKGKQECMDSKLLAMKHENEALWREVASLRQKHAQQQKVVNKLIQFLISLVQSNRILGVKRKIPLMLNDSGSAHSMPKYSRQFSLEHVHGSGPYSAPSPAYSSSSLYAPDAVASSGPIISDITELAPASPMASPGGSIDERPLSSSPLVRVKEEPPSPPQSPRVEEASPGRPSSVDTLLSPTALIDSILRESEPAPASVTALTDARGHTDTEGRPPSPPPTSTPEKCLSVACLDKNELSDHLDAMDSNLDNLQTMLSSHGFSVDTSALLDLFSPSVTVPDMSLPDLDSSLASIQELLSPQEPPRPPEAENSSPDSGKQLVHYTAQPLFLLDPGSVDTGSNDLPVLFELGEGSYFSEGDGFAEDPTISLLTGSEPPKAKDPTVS
ELF4, sequence (Q99607 whole entry): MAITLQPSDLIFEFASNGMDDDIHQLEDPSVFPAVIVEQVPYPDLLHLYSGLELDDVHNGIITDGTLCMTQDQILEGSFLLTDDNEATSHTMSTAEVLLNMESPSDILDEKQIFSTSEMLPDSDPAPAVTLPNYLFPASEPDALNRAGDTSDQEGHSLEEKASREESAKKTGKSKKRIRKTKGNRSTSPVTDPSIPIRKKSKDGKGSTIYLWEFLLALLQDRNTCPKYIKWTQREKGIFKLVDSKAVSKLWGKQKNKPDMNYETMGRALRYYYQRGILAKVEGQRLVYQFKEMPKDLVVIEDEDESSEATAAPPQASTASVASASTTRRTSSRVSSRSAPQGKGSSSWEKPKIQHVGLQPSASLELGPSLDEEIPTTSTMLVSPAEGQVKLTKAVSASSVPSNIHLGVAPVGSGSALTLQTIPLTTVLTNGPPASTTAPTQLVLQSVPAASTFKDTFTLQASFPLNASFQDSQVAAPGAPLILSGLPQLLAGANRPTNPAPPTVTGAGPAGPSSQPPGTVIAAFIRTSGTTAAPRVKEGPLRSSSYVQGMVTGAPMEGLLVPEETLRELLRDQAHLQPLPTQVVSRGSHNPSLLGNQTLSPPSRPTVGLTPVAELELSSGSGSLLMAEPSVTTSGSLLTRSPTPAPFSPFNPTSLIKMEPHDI
ETV1, sequence (P50549 whole entry): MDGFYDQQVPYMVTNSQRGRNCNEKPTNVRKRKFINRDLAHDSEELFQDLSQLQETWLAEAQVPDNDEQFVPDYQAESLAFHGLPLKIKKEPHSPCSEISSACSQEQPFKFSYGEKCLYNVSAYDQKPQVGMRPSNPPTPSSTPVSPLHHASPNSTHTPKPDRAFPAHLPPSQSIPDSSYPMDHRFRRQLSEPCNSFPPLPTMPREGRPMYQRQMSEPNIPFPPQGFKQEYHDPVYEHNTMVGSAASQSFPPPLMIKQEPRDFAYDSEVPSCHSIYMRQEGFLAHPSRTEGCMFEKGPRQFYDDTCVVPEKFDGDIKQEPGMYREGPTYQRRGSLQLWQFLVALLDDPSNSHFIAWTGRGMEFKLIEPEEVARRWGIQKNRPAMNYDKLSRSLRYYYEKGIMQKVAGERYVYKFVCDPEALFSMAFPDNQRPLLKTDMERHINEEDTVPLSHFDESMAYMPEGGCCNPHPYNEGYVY
ELF1, sequence (P32519 whole entry): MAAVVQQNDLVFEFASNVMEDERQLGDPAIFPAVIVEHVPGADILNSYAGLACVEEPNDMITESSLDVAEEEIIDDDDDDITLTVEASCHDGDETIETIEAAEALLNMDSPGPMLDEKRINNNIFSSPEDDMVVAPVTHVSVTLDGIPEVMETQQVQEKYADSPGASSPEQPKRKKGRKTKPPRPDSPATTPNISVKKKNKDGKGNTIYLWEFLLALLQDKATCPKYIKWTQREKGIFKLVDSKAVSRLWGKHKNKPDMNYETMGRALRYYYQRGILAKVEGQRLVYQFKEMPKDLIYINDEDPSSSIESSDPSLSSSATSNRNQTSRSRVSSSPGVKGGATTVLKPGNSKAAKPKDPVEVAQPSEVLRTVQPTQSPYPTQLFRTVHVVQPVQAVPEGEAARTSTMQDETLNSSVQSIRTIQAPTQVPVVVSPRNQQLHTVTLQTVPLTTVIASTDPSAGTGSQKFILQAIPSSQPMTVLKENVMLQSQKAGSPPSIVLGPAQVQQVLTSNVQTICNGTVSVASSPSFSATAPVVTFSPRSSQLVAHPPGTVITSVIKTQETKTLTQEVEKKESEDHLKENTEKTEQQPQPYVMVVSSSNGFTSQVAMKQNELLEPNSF
ETV5, sequence (P41161 whole entry): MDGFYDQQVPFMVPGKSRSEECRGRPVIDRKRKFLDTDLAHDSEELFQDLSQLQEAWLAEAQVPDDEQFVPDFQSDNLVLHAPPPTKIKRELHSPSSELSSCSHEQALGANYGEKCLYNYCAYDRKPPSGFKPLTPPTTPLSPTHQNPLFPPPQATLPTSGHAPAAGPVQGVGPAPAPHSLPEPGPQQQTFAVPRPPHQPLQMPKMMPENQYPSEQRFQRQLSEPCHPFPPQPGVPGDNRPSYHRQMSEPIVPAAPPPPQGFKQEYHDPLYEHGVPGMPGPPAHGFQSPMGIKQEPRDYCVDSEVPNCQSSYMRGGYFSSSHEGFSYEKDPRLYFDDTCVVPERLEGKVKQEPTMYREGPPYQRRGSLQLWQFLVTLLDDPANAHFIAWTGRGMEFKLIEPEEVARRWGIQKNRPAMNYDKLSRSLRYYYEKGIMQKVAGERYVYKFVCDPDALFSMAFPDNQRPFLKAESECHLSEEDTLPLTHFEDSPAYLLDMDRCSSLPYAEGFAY
SPIB, sequence (Q01892 whole entry): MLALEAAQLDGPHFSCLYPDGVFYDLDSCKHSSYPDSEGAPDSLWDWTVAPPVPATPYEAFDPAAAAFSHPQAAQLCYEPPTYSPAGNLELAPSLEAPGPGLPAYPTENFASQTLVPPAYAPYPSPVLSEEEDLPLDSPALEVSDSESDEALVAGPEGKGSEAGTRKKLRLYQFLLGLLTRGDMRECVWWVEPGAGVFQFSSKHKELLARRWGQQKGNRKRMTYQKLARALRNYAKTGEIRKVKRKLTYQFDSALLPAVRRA

On to TGCCCG, for which the binding signal was 1.16 fold enrichment (6-mer frequency, TF over GST control) in the assay with FLI1; 1.16 fold enrichment (6-mer frequency, TF over GST control) with ELK1; 1.24 fold enrichment (6-mer frequency, TF over GST control) in the assay with GABPA; 1.19 fold enrichment (6-mer frequency, TF over GST control) with ERG; 1.2 fold enrichment (6-mer frequency, TF over GST control) with ELF1; 1.27 fold enrichment (6-mer frequency, TF over GST control) with EHF. In addition, the binding signal in the assay with SPI1 was 1.13 fold enrichment (6-mer frequency, TF over GST control); in the assay with SPIB it was 1.14 fold enrichment (6-mer frequency, TF over GST control); with ELK3, 1.12 fold enrichment (6-mer frequency, TF over GST control); with FEV, 1.27 fold enrichment (6-mer frequency, TF over GST control); in the assay with ETV5, 1.21 fold enrichment (6-mer frequency, TF over GST control); with HSF1, 1.01 fold enrichment (6-mer frequency, TF over GST control). The binding signal with SPIC was 1.34 fold enrichment (6-mer frequency, TF over GST control); with ELF4, 1.21 fold enrichment (6-mer frequency, TF over GST control); with ELK4, 1.16 fold enrichment (6-mer frequency, TF over GST control); in the assay with ETV2, 1.26 fold enrichment (6-mer frequency, TF over GST control); with ELF3, 1.32 fold enrichment (6-mer frequency, TF over GST control); in the assay with ETV1, 1.21 fold enrichment (6-mer frequency, TF over GST control).

These data come from article PMC7862700, “An all-to-all approach to the identification of sequence-specific readers for epigenetic DNA modifications on cytosine”.
